The source made the active and inactive calls.

Experiment [1] relates to PRMT1 (protein arginine N-methyltransferase 1). Description: small molecules binding arginine methyltransferase PRMT1 – biochemical, small-molecule microarray, 635 nm fluorescence, primary screen (AID 1088).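 Also: binding of Prmt1 protein to compounds spotted on small-molecule microarray slides.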 As to conditions: higher = more signal.
The nature of experiment [2]: growth effects on S. cerevisiae YJM789 – YJM789 clinical isolate, OD600, 24 h, basal, primary screen (AID 1089).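 Also: growth of clinical yeast isolate S. cerevisiae YJM 789 seeded 1000 cells per well; test concentration not given here.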 The conditions noted are these: higher = more signal, called active from +8 up or from −8 down.
Experiment [3] in a line: S. pombe growth modifiers, basal conditions – strain 972, OD600, 24 h, no modulator, primary screen (AID 1090).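 Also: basal condition with compound alone and no growth modifier present; test concentration not given here.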 The conditions noted are these: S. pombe 972 growth, higher = more signal, called active from +8 up or from −8 down.
Experiment [4] in a line: budding yeast growth modifiers under rapamycin – strain BY4716, OD600, 96 h, primary screen (AID 1091). Also: test concentration not given here. As to conditions: S. cerevisiae BY4716 + rapamycin, higher = more signal, called active from +8 up or from −8 down.
Experiment [5] has as its target Torsin-1A-interacting protein 2 (Homo sapiens) (UniProt Q8NFQ8). Description: small molecules binding lysate-expressed LULL1 – cell lysate, human LULL1 lysate, 635/667 nm fluorescence, primary screen (AID 1092).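 Also: probe is lysate of COS7 cells overexpressing human LULL1; score merges per-feature 667 nm fluorescence with signal-to-noise.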 The conditions noted are these: small-molecule microarray, hLULL1 lysate binding, 635 nm fluorescence; higher = more signal.
Experiment [6] is described as follows: optical density change of DRC41 E. coli – strain DRC41, OD650, 24 h, E. coli filamentation project, primary screen (AID 1093).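 Also: MC1000 strain lacking acrAB efflux and sulA so SOS filamentation is blocked; test concentration not given here.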 The conditions noted are these: E. coli DRC41 growth, higher = more signal, called active from +8 up or from −8 down.
The nature of experiment [7]: probe aLefty2 binding to arrayed compounds – biochemical, biotinylated probe, 635/667 nm fluorescence, primary screen (AID 1094).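 Also: score merges spot fluorescence near 667 nm with spot signal-to-noise ratio.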 The conditions noted are these: small-molecule microarray, higher = more signal.
The test system of experiment [8] is Noggin (protein binding on small-molecule microarray). Description: small molecules binding Noggin protein – biochemical, 635/667 nm fluorescence, primary screen (AID 1095).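 Also: score merges 667 nm feature fluorescence with signal to noise over triplicate slides.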 The conditions noted are these: 635 nm fluorescence, higher = more signal.
Experiment [9] concerns the target Neurogenic locus notch homolog protein 3 (Homo sapiens) (UniProt Q9UM47). Description: small molecules binding NOTCH3 protein – biochemical, 635/667 nm fluorescence, primary screen (AID 1096). As to conditions: small-molecule microarray, 635 nm fluorescence, higher = more signal.
The nature of experiment [10]: probe aEGFR binding to arrayed compounds – biochemical, biotinylated probe, 635/667 nm fluorescence, primary screen (AID 1097).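 Also: probe is a biotinylated anti-EGFR antibody binding compounds printed on slides; score combines fluorescence near 667 nm and signal to noise of each spot.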 As to conditions: small-molecule microarray, higher = more signal.
In experiment [11] the test system is Plasmodium falciparum Sir2 (PF13_0152, Sir2A). Description: Plasmodium falciparum Sir2A binding compounds – biochemical, small-molecule microarray, 635 nm fluorescence, primary screen (AID 1098).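 Also: score merges spot fluorescence intensity with its signal-to-noise ratio.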 The conditions noted are these: fluorescence 635 nm, higher = more signal.
A short description of experiment [12]: probe aDKK1 binding to arrayed compounds – biochemical, biotinylated probe, 635/667 nm fluorescence, primary screen (AID 1099).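 Also: score merges 667nm spot fluorescence with signal to noise across triplicate slides; reference of the scale not given here.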 The conditions noted are these: small-molecule microarray, higher = more signal.
Experiment [13] in a line: probe aCHRDL2 binding to arrayed compounds – biochemical, biotinylated probe, 635/667 nm fluorescence, primary screen (AID 1100). The conditions noted are these: small-molecule microarray, higher = more signal.
A short description of experiment [14]: change in splice reporter luminescence, either direction, cell-based, HEK293, spliceosome inhibition project, primary screen (AID 1101).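 Also: HEK293 cells carrying a splicing-competent luciferase reporter gene; test concentration not given here.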 The conditions noted are these: HEK293 splicing luciferase reporter, 24 h, higher = more signal, called active from +8 up or from −8 down.
The target in experiment [15] is Fibroblast growth factor 10 (Homo sapiens) (UniProt O15520). Description: compounds binding fibroblast growth factor 10 – biochemical, small-molecule microarray, 635 nm fluorescence, primary screen (AID 1102). The conditions noted are these: FGF10 binding, fluorescence 635 nm, higher = more signal.
Sequence of Fibroblast growth factor 10 (Homo sapiens) (O15520 whole entry, looked up): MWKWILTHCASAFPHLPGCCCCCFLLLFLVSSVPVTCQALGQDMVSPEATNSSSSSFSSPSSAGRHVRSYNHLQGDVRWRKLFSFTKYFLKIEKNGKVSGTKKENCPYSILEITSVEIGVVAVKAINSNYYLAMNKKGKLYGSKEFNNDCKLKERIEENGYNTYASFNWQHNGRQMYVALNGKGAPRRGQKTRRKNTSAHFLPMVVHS
In experiment [16] the test system is glycogen synthase kinase-3 (GSK3A per assay name; protocol says GSK3B). Description: compounds binding glycogen synthase kinase-3 – biochemical, small-molecule microarray, 635 nm fluorescence, GSK3A, primary screen (AID 1103). Also: the record names both GSK3A and GSK3B. As to conditions: fluorescence 635 nm, higher = more signal.
Experiment [17] has as its target Epidermal growth factor receptor (Homo sapiens) (UniProt P00533). Description: compounds binding epidermal growth factor receptor – biochemical, small-molecule microarray, 635 nm fluorescence, primary screen (AID 1104).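 Also: score merges 667 nm emission intensity with spot signal to noise over triplicate slides.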 As to conditions: EGFR binding, higher = more signal.
The target in experiment [18] is Follistatin-related protein 3 (Homo sapiens) (UniProt O95633). Description: compounds binding follistatin-related protein 3 – biochemical, small-molecule microarray, 635 nm fluorescence, primary screen (AID 1105).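 Also: score merges emission near 667 nm and signal to noise per printed spot across three slides.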 As to conditions: FSTL3 binding, higher = more signal.
Sequence of Follistatin-related protein 3 (Homo sapiens) (O95633 whole entry, looked up): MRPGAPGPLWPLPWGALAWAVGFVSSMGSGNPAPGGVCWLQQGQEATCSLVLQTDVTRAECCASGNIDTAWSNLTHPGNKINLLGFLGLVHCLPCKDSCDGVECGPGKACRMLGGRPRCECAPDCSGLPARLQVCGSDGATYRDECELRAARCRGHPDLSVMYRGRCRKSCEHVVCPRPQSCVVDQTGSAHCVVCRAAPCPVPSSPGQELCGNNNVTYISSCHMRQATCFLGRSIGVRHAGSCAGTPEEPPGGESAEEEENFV
Experiment [19] addresses Dickkopf-related protein 1 (Homo sapiens) (UniProt O94907). As to the kind of experiment: small molecules binding DKK1 protein – biochemical, small-molecule microarray, 635 nm fluorescence scan, primary screen (AID 1106).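 Also: score merges emission near 667 nm with signal to noise over three replicate slides.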 The conditions noted are these: higher = more signal.
In experiment [20] the test system is Inhibin beta A chain (activin A). As to the kind of experiment: small molecules binding activin A – biochemical, small-molecule microarray, 635 nm fluorescence scan, primary screen (AID 1107).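 Also: mouse activin A protein probed at 4.33 µg/mL on printed slides; score merges bound-protein fluorescence near 667 nm with spot signal-to-noise.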 The conditions noted are these: INHBA, higher = more signal.

Sequence of Torsin-1A-interacting protein 2 (Homo sapiens) (Q8NFQ8 whole entry, looked up): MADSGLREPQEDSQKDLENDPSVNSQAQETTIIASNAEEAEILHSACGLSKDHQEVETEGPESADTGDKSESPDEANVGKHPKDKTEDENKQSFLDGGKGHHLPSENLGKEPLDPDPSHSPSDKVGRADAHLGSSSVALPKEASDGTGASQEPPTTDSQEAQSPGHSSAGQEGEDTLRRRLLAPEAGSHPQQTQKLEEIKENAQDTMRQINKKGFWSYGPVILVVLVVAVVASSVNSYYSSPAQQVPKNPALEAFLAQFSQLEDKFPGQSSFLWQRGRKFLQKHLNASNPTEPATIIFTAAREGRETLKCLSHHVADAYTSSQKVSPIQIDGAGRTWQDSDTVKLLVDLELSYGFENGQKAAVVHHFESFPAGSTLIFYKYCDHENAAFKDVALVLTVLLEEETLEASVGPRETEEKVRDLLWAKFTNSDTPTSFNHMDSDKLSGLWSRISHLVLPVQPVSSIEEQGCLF
Sequence of Dickkopf-related protein 1 (Homo sapiens) (O94907 whole entry, looked up): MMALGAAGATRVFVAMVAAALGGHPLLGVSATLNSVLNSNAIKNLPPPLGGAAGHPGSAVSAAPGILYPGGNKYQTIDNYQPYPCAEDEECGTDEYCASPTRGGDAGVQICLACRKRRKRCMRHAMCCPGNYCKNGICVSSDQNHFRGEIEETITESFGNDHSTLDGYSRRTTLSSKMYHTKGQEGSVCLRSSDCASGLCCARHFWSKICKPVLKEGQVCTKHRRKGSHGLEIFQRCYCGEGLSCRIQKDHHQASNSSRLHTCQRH
Sequence of Neurogenic locus notch homolog protein 3 (Homo sapiens) (Q9UM47 whole entry, looked up): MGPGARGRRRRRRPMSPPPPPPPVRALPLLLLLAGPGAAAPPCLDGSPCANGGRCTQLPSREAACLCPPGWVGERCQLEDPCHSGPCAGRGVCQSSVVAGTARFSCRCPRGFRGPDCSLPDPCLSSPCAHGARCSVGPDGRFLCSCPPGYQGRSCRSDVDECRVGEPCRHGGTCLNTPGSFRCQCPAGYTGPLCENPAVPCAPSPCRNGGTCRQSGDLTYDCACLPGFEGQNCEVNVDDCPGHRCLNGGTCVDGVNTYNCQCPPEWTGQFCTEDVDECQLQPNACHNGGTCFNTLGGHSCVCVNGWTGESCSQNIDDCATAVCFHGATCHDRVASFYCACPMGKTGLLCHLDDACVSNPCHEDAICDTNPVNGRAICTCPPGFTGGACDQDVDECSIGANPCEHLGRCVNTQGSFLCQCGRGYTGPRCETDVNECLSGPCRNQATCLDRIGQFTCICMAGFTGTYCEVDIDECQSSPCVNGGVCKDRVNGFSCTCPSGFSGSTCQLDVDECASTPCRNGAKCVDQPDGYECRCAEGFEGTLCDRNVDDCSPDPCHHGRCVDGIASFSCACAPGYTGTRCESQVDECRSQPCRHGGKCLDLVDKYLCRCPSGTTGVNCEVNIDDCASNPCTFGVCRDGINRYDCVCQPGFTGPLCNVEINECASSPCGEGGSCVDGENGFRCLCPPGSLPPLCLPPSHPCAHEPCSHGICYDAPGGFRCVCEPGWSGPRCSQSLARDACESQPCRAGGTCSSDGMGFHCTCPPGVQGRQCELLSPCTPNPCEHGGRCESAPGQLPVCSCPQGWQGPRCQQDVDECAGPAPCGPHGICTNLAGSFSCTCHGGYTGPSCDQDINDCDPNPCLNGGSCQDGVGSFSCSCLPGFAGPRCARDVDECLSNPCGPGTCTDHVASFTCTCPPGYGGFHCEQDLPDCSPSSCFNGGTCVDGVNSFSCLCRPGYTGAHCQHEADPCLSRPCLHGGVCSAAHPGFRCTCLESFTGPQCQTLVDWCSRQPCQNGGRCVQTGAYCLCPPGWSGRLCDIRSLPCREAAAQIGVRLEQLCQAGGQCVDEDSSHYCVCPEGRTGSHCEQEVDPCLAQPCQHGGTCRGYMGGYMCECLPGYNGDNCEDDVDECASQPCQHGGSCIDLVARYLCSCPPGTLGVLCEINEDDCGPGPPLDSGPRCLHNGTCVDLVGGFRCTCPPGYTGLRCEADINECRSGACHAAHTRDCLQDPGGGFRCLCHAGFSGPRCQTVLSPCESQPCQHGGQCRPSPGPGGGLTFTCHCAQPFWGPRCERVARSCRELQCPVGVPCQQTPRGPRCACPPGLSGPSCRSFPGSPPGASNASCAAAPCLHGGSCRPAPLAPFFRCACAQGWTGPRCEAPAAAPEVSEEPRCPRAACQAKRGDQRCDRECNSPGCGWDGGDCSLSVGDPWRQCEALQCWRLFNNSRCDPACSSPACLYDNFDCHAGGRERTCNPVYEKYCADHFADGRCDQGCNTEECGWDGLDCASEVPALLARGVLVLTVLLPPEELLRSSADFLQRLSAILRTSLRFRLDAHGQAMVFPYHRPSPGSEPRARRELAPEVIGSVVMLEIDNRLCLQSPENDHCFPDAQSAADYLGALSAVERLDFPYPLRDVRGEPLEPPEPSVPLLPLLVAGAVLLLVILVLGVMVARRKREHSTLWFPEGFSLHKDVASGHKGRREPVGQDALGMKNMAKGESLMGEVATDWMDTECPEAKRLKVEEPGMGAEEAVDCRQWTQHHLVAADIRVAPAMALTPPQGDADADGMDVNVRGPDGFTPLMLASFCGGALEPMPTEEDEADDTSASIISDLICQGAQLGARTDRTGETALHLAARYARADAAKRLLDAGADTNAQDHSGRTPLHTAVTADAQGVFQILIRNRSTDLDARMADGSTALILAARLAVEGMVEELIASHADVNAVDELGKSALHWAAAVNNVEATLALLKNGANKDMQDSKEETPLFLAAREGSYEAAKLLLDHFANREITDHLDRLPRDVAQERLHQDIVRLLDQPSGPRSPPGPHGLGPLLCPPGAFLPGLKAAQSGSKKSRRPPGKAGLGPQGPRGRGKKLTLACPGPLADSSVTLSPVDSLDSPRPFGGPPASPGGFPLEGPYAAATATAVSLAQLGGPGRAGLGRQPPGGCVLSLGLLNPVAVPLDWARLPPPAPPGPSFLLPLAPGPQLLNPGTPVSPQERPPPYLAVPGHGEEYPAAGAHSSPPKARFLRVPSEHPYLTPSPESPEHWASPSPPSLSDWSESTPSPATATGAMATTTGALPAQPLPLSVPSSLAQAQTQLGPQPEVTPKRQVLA
Sequence of Epidermal growth factor receptor (Homo sapiens) (P00533 whole entry, looked up): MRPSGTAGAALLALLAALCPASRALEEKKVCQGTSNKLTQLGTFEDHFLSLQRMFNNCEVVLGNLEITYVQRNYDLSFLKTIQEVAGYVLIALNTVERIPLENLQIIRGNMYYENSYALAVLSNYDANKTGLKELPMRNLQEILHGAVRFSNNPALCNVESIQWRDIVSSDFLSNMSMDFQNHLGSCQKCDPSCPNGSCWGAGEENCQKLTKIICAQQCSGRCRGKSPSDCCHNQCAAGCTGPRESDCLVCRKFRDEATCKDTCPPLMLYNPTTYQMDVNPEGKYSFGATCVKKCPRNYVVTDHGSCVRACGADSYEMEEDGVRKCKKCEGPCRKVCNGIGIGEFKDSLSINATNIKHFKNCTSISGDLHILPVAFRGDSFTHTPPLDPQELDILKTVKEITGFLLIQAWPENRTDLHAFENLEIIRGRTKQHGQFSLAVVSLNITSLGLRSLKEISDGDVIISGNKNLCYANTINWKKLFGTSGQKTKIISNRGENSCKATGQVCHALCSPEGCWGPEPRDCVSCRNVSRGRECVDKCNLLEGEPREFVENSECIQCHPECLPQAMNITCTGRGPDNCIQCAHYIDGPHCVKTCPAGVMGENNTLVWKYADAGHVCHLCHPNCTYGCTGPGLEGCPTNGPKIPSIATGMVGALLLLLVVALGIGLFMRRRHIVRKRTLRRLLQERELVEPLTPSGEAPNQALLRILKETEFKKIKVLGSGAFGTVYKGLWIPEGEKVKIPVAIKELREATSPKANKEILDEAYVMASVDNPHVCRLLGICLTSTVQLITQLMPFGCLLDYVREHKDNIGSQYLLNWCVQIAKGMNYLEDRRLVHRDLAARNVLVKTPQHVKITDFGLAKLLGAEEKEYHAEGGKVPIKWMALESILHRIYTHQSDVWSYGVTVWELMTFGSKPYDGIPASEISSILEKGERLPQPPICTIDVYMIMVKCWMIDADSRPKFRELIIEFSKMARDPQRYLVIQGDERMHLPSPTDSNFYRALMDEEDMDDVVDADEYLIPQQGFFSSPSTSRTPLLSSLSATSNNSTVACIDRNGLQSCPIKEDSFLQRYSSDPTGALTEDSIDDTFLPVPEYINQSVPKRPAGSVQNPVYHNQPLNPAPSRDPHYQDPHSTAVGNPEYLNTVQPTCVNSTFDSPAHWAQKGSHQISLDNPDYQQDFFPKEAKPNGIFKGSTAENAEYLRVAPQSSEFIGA

With `CCOC(=O)CCN1C(=O)[C@H]2[C@H]3[C@H](O)[C@H](O)CC(=NOCc4ccccc4)[C@H]3CC[C@H]2C1=O`, the composite z-score in experiment [1] was -0.112; in [5] it was 0.374; in experiment [7], 0.58; in experiment [8], -0.316; in experiment [9] it was -0.665; in experiment [10] it was 0.276. Further, the composite z-score was 0.1 in experiment [11]; 1.27 in experiment [12]; 1.32 in [13]; -0.556 in [15]; -0.395 in experiment [16]; 0.193 in experiment [17]. In addition, the composite z-score was -0.828 in experiment [18], -1.06 in [19] and 0.288 in experiment [20]. For the same compound, the z-score in experiment [2] is 0.819 (inactive); in experiment [3] it was 1.04 (inactive); in experiment [4] it was 0.492 (inactive); in [6], 1.08 (inactive); in experiment [14] it was 0.509 (inactive).
Take `COC(=O)[C@H]1O[C@@H](c2c(OC)c(OC)c(C)c(OC)c2OC)[C@H](C)[C@@H](O)[C@H]1C`: the composite z-score in [1] is 1.03; in [5], 0.964; in experiment [7], -0.0131; in [8] it was 0.585; in experiment [9], 1.1; in experiment [10], 0.0821. Further, the composite z-score in [11] stood at 0.209; in experiment [12], 0.138; in [13], 0.112; in experiment [15], 0.798; in [16], 0.824; in experiment [17], 0.0132. In addition, the values for the composite z-score in [18], in experiment [19] and in experiment [20] were 0.89, 0.743 and -0.311, respectively. The z-score in [2] was 0.234 (inactive); in experiment [3] it was 0.346 (inactive); in experiment [4] it was -0.438 (inactive); in experiment [6], 0.196 (inactive); in [14] it was -0.187 (inactive).
With `CCOC(=O)[C@H](CC(C)C)NC(=O)CCC1CC(OC(=O)NCc2cccc3ccccc23)CC2(CCCC(COC(=O)NCCOC)O2)O1` (stereo not given in full), the composite z-score in experiment [1] is 1.5; in experiment [5], 2.7; in [7], -0.0633; in experiment [8] it was 0.607; in [9] it was 1.08; in [10], 0.0576. Besides, the composite z-score in [11] was 0.546; in [12] it was -0.164; in experiment [13], -0.401; in experiment [15], 0.799; in experiment [16], 1.3; in experiment [17], 0.412. In addition, the composite z-score in experiment [18] is 1.17; in experiment [19], 0.358; in [20] it was -0.0748. For the same compound, the z-score is -1.43 (inactive) in [2]; -0.837 (inactive) in experiment [3]; -1.09 (inactive) in experiment [4]; -0.157 (inactive) in [6]; -1.8 (inactive) in experiment [14].
As for `CC(C)=CCCC(C)=CCON=C1C[C@@H](O)[C@@H](O)[C@@H]2[C@@H]3C(=O)N(Cc4ccccc4)C(=O)[C@@H]3CC[C@H]12`, the composite z-score in [1] is 1.06; in experiment [5], 1.94; in [7] it was -0.236; in experiment [8] it was 0.608; in experiment [9], 0.811; in [10] it was -0.034. The composite z-score in experiment [11] was 0.639; in experiment [12], -0.21; in [13] it was -0.659; in [15] it was 0.932; in [16], 1.12; in [17] it was 0.611. Besides, the composite z-score is 1.14 in [18], -0.523 in [19] and 1.11 in [20]. Moreover, the z-score in experiment [2] was -0.574 (inactive); in experiment [3], -1.58 (inactive); in [4] it was -1.29 (inactive); in experiment [6], -0.128 (inactive); in [14] it was -1.83 (inactive).
As to `C=CC[C@@H]1C=C[C@H](ON=C(C)CCC(=O)OC[C@H]2O[C@H](C#Cc3ccccc3)C=C[C@@H]2Oc2ccc(C)cc2)[C@@H](CO)O1`, the composite z-score in [1] is 1.54; in experiment [5], 2.2; in experiment [7] it was -0.116; in [8], 0.615; in experiment [9], 1.12; in experiment [10] it was 0.109. Moreover, the composite z-score in experiment [11] was 1.19; in [12] it was -0.0927; in experiment [13] it was -0.515; in [15], 1.16; in experiment [16], 1.01; in [17], 0.298. In addition, the results for the composite z-score in experiment [18], in experiment [19] and in [20] were 1.04, 0.606 and -0.117, respectively. The z-score was 1.28 (inactive) in experiment [2]; 0.275 (inactive) in experiment [3]; 1.06 (inactive) in experiment [4]; 0.943 (inactive) in experiment [6]; -0.439 (inactive) in [14].

For the origin of these results see PubChem BioAssay.
